Only a selection was taken, and hits are over-represented in it overall.
Integrin act MD: activates integrin-mediated alleviation for muscular dystrophy; 350,000 tested, 0.064% active; alpha7betagal myoblasts, beta-gal FDG fluorescence, 48 h; Potency, µM (top dose mostly 38.3 µM), hits mostly activators; also: nearly all actives have a fitted effect of over 60% in size
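alpha7betagal+/- myoblasts (passage 13, 250/well) treated 48 h at 37C with compounds at 1:260 dilution of DMSO stock. Lysed, then beta-galactosidase activity read as FDG fluorescence (ex 480/em 540) after 30 min, with pre-read for autofluorescence.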
ClpP mod: qHTS Assay for Activators of ClpP; purified B. subtilis ClpP, FRET peptide cleavage, 20 min; Potency, µM (highest dose often 57.5 µM); 340,000 tested, 1.9% active; active = well fitted falling curve with a large enough effect; inconclusive = small, poorly fitted or top-dose-only effect; inactive = no such curve, though single readings can be large or run the other way; also: the source files actives as falling curves though it sought activators and does not explain the sign; nearly all actives have a fitted effect of over 65% in size
Target sequence (P80244 whole entry, looked up): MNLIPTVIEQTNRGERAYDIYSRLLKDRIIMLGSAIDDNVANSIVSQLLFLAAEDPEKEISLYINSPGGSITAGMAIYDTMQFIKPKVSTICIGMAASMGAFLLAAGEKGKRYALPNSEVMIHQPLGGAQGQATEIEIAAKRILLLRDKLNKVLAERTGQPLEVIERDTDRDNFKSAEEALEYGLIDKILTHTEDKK
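Purified B. subtilis ClpP, 10 microg/mL final in Tris/HCl pH8 with KCl, BSA, glycerol and Tween-20, cleaved an Abz/nitrotyrosine-quenched decapeptide. Fluorescence (ex 320, em 430) was read at 0 and 20 min at room temperature. Delta was normalized to 5.8 microM ADEP and DMSO/no-enzyme controls.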
GRP78 ERSR act: induces the endoplasmic reticulum stress response in human glioma cells; U87-MG GRP78 promoter luciferase reporter, 16 h; AID 602332; Potency, µM, most hits filed as activators; 420,000 tested, 0.02% active; also: series mostly up to about 76 µM; nearly all actives have a fitted effect of over 35% in size
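ERSR induction read as luciferase luminescence (Bright-Glo, 10 min at room temperature) in stably transfected human U87-MG glioma cells exposed to compounds for 16 h, using GRP78 as sensor.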
N370S GC mod: N370S glucocerebrosidase modulation, Gaucher chaperone candidate. P04062. N370S GC spleen homogenate, 4MU-glucoside fluorescence. Potency, µM (highest dose often 59.4 µM), hits mostly inhibitors. 330,000 tested, 0.092% active
Anesthetic bind: binds horse apoferritin like a general anesthetic; apoferritin/1-aminoanthracene competitive binding, fluorescence; Potency, µM (highest dose often 77.5 µM), usual class: inhibitors; 350,000 tested, 0.074% active; also: nearly all actives have a fitted effect of over 20% in size
Target sequence (P02791 2-175 limits assumed): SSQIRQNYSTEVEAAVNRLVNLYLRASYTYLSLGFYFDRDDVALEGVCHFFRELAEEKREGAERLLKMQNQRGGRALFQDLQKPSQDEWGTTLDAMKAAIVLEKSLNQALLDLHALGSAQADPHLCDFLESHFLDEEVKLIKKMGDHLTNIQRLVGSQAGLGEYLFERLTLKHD
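Probe: 1-aminoanthracene (50% saturated, PBS). Protein: horse-spleen apoferritin, 10 uM. Incubation: 10 min, room temperature. Detection: 380 nm excitation, 535 nm emission. Analysis: normalized response, four-parameter Hill.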
CBFb-RUNX1 inh: inhibitors of human CBF-beta and RUNX1 interaction. Q01196+Q13951. AID 1477. Potency, µM (highest dose often 59.8 µM), usual class: inhibitors. AlphaScreen CBFb-His/RUNX1-biotin binding, biochemical. 230,000 tested, under 10 active
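Inhibition was taken as any reduction in AlphaScreen signal from the CBF-beta–RUNX1 pair (His and biotin tags, 30 nM each), measured after compound (15 min) and bead (90 min) incubations at room temperature.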
A number is an active result; n = inactive; u = inconclusive; x = not tested or not shown. Unless noted, calls follow the shape of the dose curve; as a rule, active = well fitted curve in the direction sought with a large enough effect; inconclusive = small, poorly fitted or top-dose-only effect, or another doubt; inactive = no such curve, though single readings can be large; an effect the other way counts as inactive or inconclusive.

SMILES | Integrin act MD | ClpP mod | GRP78 ERSR act | N370S GC mod | Anesthetic bind | CBFb-RUNX1 inh
Cc1nc2c(C(=O)NCCc3ccc(Cl)cc3)cnn2c(C)c1Cc1ccc(F)cc1 | x | 25.1µM | n | x | n | x
Cn1c(=O)c2[nH]c(Br)nc2n(C)c1=O | x | x | n | x | x | x
O=C(OCC(=O)N1CCOCC1)c1ccc2ccccc2c1O | n | 28µM | n | x | x | x
CN(C)C(=O)CNC(=O)Cc1ccccc1 | x | x | n | x | x | x
O=C(NCc1nnc2n1CCN(Cc1ccc(C(F)(F)F)cc1)CC2)c1cccc(F)c1 | x | x | n | x | x | x
CCOC(=O)CN(C)C(=O)c1cnn(-c2ncc3c(n2)-c2ccccc2CCC3)c1C | x | x | n | x | x | x
COc1ccccc1N1CCN(C(=O)c2cc3c(s2)-c2ccccc2OC3)CC1 | n | 14µM | n | n | n | x
Cc1ccc(NC(=O)COC(=O)CSC(=S)N2CCOCC2)cc1C | n | x | n | n | 5.62µM | u
COc1ccc(OCC(O)CNCc2ccco2)cc1 (stereo not drawn) | n | n | n | n | n | n
COCc1c(C(=O)N2CCN(C3CCCC3)CC2)cnn1-c1nccc(-c2cccs2)n1 | x | x | n | x | x | x
O=C1CC2(CCN(C(=O)c3ccc(Br)cc3)CC2)Oc2ccccc21 | n | 31.6µM | n | n | x | x
CS[C@@H]1SC[C@H]2C(=O)N(C)C(C(C)C)C(=O)OC[C@@H](NC(=O)c3cnc4ccccc4n3)C(=O)N[C@@H](C)C(=O)N(C)[C@H]1C(=O)N(C)C(C(C)C)C(=O)OC[C@@H](NC(=O)c1cnc3ccccc3n1)C(=O)N[C@@H](C)C(=O)N2C (stereo partly drawn) | x | x | n | n | n | n
COc1ccc(NC(=O)COc2ccccc2C(=O)Nc2ccccc2)cc1 | x | n | n | x | x | x
CCC(C)(C)n1nnnc1C(c1cc2cc3c(cc2[nH]c1=O)OCO3)N1CCCCC1 (stereo not drawn) | n | 14µM | n | n | n | n
CCN1CCCC1CNC(=O)c1cnn(-c2nccc(-c3ccco3)n2)c1C1CC1 (stereo not drawn) | x | x | n | x | x | x
COc1cc2ccccc2cc1C(=O)OCC(=O)Nc1ccc(Br)cc1 | x | n | n | x | x | x
COC(=O)c1cc(CNC(=O)c2ccc3ncccc3c2)cc(NC(=O)c2ccccc2Cl)c1 | x | x | n | x | x | x
Cc1cc(=O)oc2cc(OCC(=O)NCc3cccnc3)ccc12 | n | 25µM | n | n | n | n
CCOC(=O)CSc1ccc(-c2nc3ccccc3[nH]2)cn1 | n | 32µM | n | n | u | n
CCCCc1nc2ccccc2c(NC(=O)CNC(C)(C)C)c1CCC | n | n | n | n | n | n
CCOC(=O)C1CCCN(S(=O)(=O)c2ccc(Cl)nc2)C1 (stereo not drawn) | n | 22µM | n | n | x | x
NNC(=O)CN1C(c2ccc(Cl)cc2)=Nc2ccc(Br)cc2C1c1ccccc1 (stereo not drawn) | n | n | n | n | n | n
COc1ccc(/C=C(\C#N)C(=O)N2CCOCC2)cc1Br | n | 25µM | n | n | n | n
CCCc1cc(=O)oc2cc(C)cc(OCC(=O)O)c12 | n | 16µM | n | n | n | n
O=[N+]([O-])c1ccccc1S(=O)(=O)NC1CCCCCCC1 | n | x | n | n | u | x
SMILES | Integrin act MD | ClpP mod | GRP78 ERSR act | N370S GC mod | Anesthetic bind | CBFb-RUNX1 inh
CCOC(=O)C1=C(CC)Nc2ccccc2N=C1NC(=O)c1ccc(OC)c(S(=O)(=O)N2CCCCC2C)c1 (stereo not drawn) | 14µM | n | n | n | n | n
Cc1ccc(C(=O)C2OC(=O)C(C)(C)C(=O)C2(C)C)cc1 (stereo not drawn) | n | n | n | n | 6.3µM | n
COc1cc(-c2nnc(-c3ccc(S(=O)(=O)c4ccccc4)cc3)o2)cc(OC)c1OC | n | u | n | n | n | n
O=C(Nc1ccc(Br)cc1F)c1sccc1-n1cccc1 | n | n | n | n | n | n
CCCc1cc(=O)oc2cc(C)cc(OCC(=O)Nc3ccccn3)c12 | n | n | n | n | n | x
CCOC(=O)c1c(N)n(-c2ccc(N)cc2)c2nc3ccccc3nc12 | n | n | n | n | n | n
CSc1nc(Oc2ccc(=O)[nH]n2)nc(N(C)C)n1 | n | n | n | n | n | n
O=c1[nH]cnc2nn(-c3ccccc3)nc12 | n | n | n | n | u | n
Cc1nn(C)c(Cl)c1CN1CCOc2ccc(CN3CCC(Oc4cccnc4)CC3)cc2C1 | x | x | n | x | x | x
Cc1ccc[n+](CC(=O)c2cc3ccccc3oc2=O)c1 | n | u | n | n | n | n
COC(=O)c1ccc(CN2CCOc3ccc(CN4CCC(O)(c5cccnc5)CC4)cc3C2)cc1 | x | x | n | x | x | x
CC(C)n1cc(-c2ccc(Cl)cc2)cc(C#N)c1=O | n | 31.6µM | n | n | n | u
Cc1cc(N2CCC(C)CC2)n2ncc(-c3ccccc3)c2n1 | n | 32µM | n | n | n | u
Cc1ccc(S(=O)(=O)CC(=O)c2ccc(C(C)(C)C)cc2)cc1 | n | 28.2µM | n | n | u | n
Cn1c(NN)nc2sc3c(c2c1=O)CC(C)(C)OC3 | n | n | n | n | n | n
O=C(c1cccc(F)c1)N1CCC[C@@]2(CCN(C(c3ccccc3)c3ccccc3)C2)C1 | x | x | 12.6µM | n | x | x
COc1cc2nc(NC3CCN(C)CC3)nc(NC3CCN(C)CC3)c2cc1OC | x | n | x | x | x | x
COc1ccccc1C1CN(CCNC(=O)c2cnsn2)Cc2ccccc2O1 (stereo not drawn) | x | x | n | x | x | x
CCc1ccc(OCCNC(=O)c2ccccc2SCc2ccccc2)cc1 | n | 28µM | n | n | n | n
O=C(C[n+]1ccccc1Cl)c1ccc(Br)cc1 | x | n | n | x | x | x
CCn1nc(C)c(CN2CCC3(CCC(CNC(=O)c4ccccc4)O3)CC2)c1C (stereo not drawn) | x | x | n | x | x | x
CC(Oc1ccccc1)C(=O)NCC1Cc2cc(F)cc(-c3ccccn3)c2O1 (stereo not drawn) | x | x | n | x | x | x
O=C(c1cccc(F)c1)N1CCC2(CC1)CN(C(c1ccccc1)c1ccccc1)C2 | x | x | n | n | x | x
O=C(CSc1cccc2cccnc12)NCc1ccco1 | n | 25.1µM | n | n | n | n
COc1cccc(CNC(=O)c2c(OC)cc(=O)n3c2CCN(C(=O)c2ccccc2Cl)CC3)c1 | x | x | n | x | x | x
SMILES | Integrin act MD | ClpP mod | GRP78 ERSR act | N370S GC mod | Anesthetic bind | CBFb-RUNX1 inh
CC(C)C(=O)NC(c1ccccc1Cl)c1c(O)ccc2ccccc12 (stereo not drawn) | n | 25.1µM | n | n | n | n
CCOC(=O)c1cc2c3ccccc3n(CC)c2nc1N | n | 16µM | n | u | n | n
COc1cc2c(cc1NC(=O)CCCN1C(=O)CCC1=O)oc1ccccc12 | n | n | n | n | n | n
CCc1nc2sc(C#N)c(N)c2c2c1CCCC2 | n | 28µM | n | x | x | x
Cc1cccc(NC(=O)CN(CC2CCCO2)C(=O)c2ccc(S(C)(=O)=O)cc2)c1C (stereo not drawn) | n | 25µM | n | n | x | x
Cc1ccc2nc(-c3ccc(SCC(=O)Nc4nnc(C)s4)nc3)[nH]c2c1 | n | n | n | n | n | n

High-throughput results deposited in PubChem by National Center for Advancing Translational Sciences (NCATS).
